In ChEMBL document CHEMBL1157539, “Thousands of chemical starting points for antimalarial lead identification” (Nature, 2010) one finds Inhibition data, which are given here for 14 molecules.

A word on the Inhibition: it is the share of the control response that was lost under treatment.

The assay concerns HepG2. Kind of assay: GSK_TCMDC: Percent inhibition of human HepG2 cell line. Test compounds present at 10uM. The class given is functional.
Take `COc1ccc(CCn2c(C3CCCCC3)nc3oc4ccccc4c(=O)c3c2=O)cc1`: the Inhibition amounted to 12%.

Consider `O=C(NCCc1ccccc1F)c1ccc(N2CCN(c3ccncc3)CC2)cn1.O=C(O)C(F)(F)F`, for which the Inhibition was 8%.

As for `Cc1ccccc1/N=C1\NC(=S)N(c2cccc(C(F)(F)F)c2)C12CCC(C(C)(C)C)CC2` (centres undefined), the Inhibition was determined as 9%.

For `O=C(CN1CCCCC1)Nc1ccc(Nc2nccc(NCC(O)c3ccccc3)n2)cc1` (centres undefined), the Inhibition amounted to 62%.

For the molecule `COC(=O)CCCCOc1cc(Cc2cnc(N)nc2N)cc(OC)c1OC`, the Inhibition was 0%.

In turn, `CCOc1cccc(C(=O)Nc2ccc(-c3nc4ccccc4[nH]3)cc2)c1` returned an Inhibition of 40%.

`CC(C)c1cn2c3c(cc(C(=O)N[C@@H](Cc4ccccc4)[C@H](O)CNC4CCCCC4)cc13)N(C)S(=O)(=O)CC2.O=CO` returned an Inhibition of 9%.

Regarding `CC(C)Cc1nc(N)nc(N)c1-c1ccc(Cl)cc1`, the Inhibition is on record as 5%.

As for `O=C(Nc1ccc(N2CCCCC2)c(Cl)c1)c1ccco1`, the Inhibition was 0%.

`Br.COc1cc(CCON2C(N)=NC(N)=NC2(C)C)cc(OC)c1OC` came in with an Inhibition of 59%.

In the case of `CC(CN(C)C)C(=O)Nc1ccc(-c2ccc(-c3nc4ccccc4[nH]3)s2)cc1` (centres undefined), the Inhibition came out at 14%.

In turn, `CC(C)(C)OC(=O)NCc1ccc(Nc2nnc(-c3cccc(OCC(=O)NCc4cc(C(F)(F)F)cc(C(F)(F)F)c4)c3)o2)cc1` showed an Inhibition of 32%.

`FC(F)(F)c1ccc2[nH]c(-c3ccc(-c4ccc(CNCc5cnn(-c6ccccc6)n5)cc4)cc3)nc2c1.O=C(O)C(F)(F)F` came in with an Inhibition of 35%.

On to `CCCCCCCCc1nc(C)c(Br)c(O)c1Br`, for which the Inhibition is 2%.
